Compound activity from PubChem.
Artemis endo inh – Artemis (human) endonuclease inhibition. actives 0.78% (n = 30,000). AID 686954. recombinant Artemis, quenched FAM hairpin cleavage fluorescence. inhibition, % at 10 µM;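 active = at 10 µM dose, at least 30% inhibition, measured as corrected fluorescence normalized to stimulator and neutral control wells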
Target sequence (Q96SD1 whole entry, looked up): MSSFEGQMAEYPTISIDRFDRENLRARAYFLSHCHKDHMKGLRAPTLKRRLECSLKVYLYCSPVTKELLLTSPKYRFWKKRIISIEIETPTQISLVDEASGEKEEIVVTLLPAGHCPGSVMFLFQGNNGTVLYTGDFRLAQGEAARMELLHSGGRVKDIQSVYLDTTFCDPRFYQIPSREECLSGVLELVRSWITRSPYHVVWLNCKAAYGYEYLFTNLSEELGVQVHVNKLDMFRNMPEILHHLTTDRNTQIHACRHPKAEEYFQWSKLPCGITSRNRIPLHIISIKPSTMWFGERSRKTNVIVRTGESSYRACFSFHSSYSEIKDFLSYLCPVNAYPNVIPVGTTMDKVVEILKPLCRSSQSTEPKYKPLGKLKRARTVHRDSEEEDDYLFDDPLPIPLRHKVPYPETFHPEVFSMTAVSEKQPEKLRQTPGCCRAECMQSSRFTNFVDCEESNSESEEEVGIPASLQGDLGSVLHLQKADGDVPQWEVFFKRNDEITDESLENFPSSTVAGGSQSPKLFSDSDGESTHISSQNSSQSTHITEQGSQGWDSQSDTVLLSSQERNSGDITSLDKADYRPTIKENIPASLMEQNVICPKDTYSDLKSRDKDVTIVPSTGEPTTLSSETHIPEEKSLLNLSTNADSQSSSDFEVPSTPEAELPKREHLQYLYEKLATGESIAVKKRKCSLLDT
* hit, by the source's call. The full list was thinned out, with hits kept by preference.

SMILES | Artemis endo inh
CN1CCN(c2nc3nonc3nc2N2CCN(C)CC2)CC1 | 1
O=C(c1ccccc1)c1cc2ccccc2o1 | -1
COc1cccc(-n2c(SCC(=O)N3c4ccccc4CC3C)nnc2-c2ccco2)c1 (stereo unspecified) | 17
COc1cc(C=O)ccc1OCCOCCOc1c(C)cc(Cl)cc1Cl | 4
O=c1c2ccccc2nc(N/N=C/c2ccc(O)cc2)n1O | 29
O=C(N/N=C\c1ccc(-c2ccccc2[N+](=O)[O-])o1)C1COc2cc3ccccc3cc2O1 (stereo unspecified) | 36*
Cc1ccc(N2CC(C(=O)NCC3CCCO3)CC2=O)cc1Cl (stereo unspecified) | -2
CCC(Sc1nc(-c2ccccc2)c(C#N)c(=O)[nH]1)C(=O)Nc1nnc(C)s1 (stereo unspecified) | -3
COC(=O)c1sc2ccccc2c1-n1cccc1C(=O)C(=O)Nc1ccc(OC)cc1 | -3
COc1ccc(S(=O)(=O)Nc2c(C)ccc3nsnc23)cc1OC | 0
COc1cc(-n2ccnc2SC)c(Cl)cc1Cl | 52*
COc1cccc(/C=N/n2c(C)nc3ccccc3c2=O)c1O | -2
S=c1[nH]nc(C2COc3ccccc3O2)o1 (stereo unspecified) | 31*
Cc1oc2c(c1C(=O)c1ccc(Cl)cc1)C(=O)C(=O)c1ccccc1-2 | 50*
Cc1noc(C)c1CSc1nc2ccccc2nc1NS(=O)(=O)c1ccc(Cl)cc1 | 33*
COc1ccc(NC(=O)CSc2nc3c(c(=O)[nH]2)CCC3)cc1OC | -12
CC(C)N(CCNC(=O)C1CCC(=O)N1Cc1ccc(F)cc1)Cc1ccccc1 (stereo unspecified) | -4
Nc1ccc2nc(-c3ccc(N)c(Cl)c3)[nH]c2c1 | 22
O=C(NCCO)c1ccc2nc(-c3ccco3)c(-c3ccco3)nc2c1 | 38*
Cc1oc2c(c1C(=O)c1ccccc1)C(=O)C(=O)c1ccccc1-2 | 59*
Cc1ccc(C2CC(c3ccccc3)=NN2C(=S)Nc2ccccc2)o1 (stereo unspecified) | 15
COCCN1CN=C(Nc2nc3ccccc3s2)NC1 | 2
CC(=O)C(Sc1nc(NC(C)(C)C)nc(N(C)C)n1)C(C)=O | 7
COc1ccc(C2C(C(=O)c3ccc(C)o3)=C(O)C(=O)N2c2cc(C)on2)cc1OC (stereo unspecified) | 2
O=S(=O)(Nc1nc2ccccc2nc1NCc1ccco1)c1ccc(Cl)cc1 | 13
SMILES | Artemis endo inh
O=C(Nc1cccc2nsnc12)c1ccc(F)cc1 | 13
CCOC(=O)C1=C(O)/C(=C/c2ccc(-c3ccccc3C(=O)O)o2)SC1=Nc1ccc(OC)cc1 | 30*
O=C(c1ccc2ccccc2n1)N1CCN(c2ccccc2O)CC1 | 5
C/C(CC(=O)Nc1ccc(N(C)C)cc1)=N\NC(=O)c1ccccn1 | 33*
O=C1[C@@H]2C(c3ccccc3Cl)=NO[C@@H]2C(=O)N1Cc1ccccc1 | 1
CSc1nc2ccccc2cc1/C=C(\C#N)c1cccc(Cl)c1 | -4
CCOc1cccc(NC(=O)C2CC(=O)NC(=Nc3ccccc3)S2)c1 (stereo unspecified) | -4
COC(=O)c1ccc(C2/C(=C(/O)c3ccc(OC(C)C)cc3)C(=O)C(=O)N2c2cc(C)on2)cc1 (stereo unspecified) | 32*
OC1CCN(c2c3c(nc4cc(-c5ccc(Cl)cc5)nn24)CCC3)CC1 | 4
CC(C)Cn1c2c(c(O)c(C(=O)Nc3ncccc3O)c1=O)CCCC2 | 30*
Cc1cnn(-c2ccc3nnc(-c4ccc(Cl)cc4)n3n2)c1 | -1
Cc1n[nH]c(C)c1S(=O)(=O)N1CCN(C2CCCCC2)CC1 | -9
CCn1ncc(/C=N/NS(=O)(=O)c2ccc(Cl)cc2)c1C | -13
CCCC(=O)Nc1ccc(N2CCCCC2)cc1 | -6
Cn1cccc1CC(=O)N/N=C\c1cccs1 | -4
COc1ccccc1NCc1nnc(SCC(=O)N/N=C/c2ccco2)n1-c1ccc(Cl)cc1Cl | 8
O=c1oc2ccccc2n1CSc1nc2ccccc2s1 | 10
O=C(Nc1cccc2c1CCCC2)C1CCCN(S(=O)(=O)c2cccc3nonc23)C1 (stereo unspecified) | 0
Cc1cc(NS(=O)(=O)c2ccc(NC(NC(=O)C(C(F)(F)F)C(F)(F)F)(C(F)(F)F)C(F)(F)F)cc2)no1 | -3
N=c1c2c3c(sc2ncn1CCCO)CCCC3 | -3
COc1ccc(C(=O)Nc2ccc(OCC(F)(F)C(F)F)c(C(F)(F)F)c2)cc1OC | 10
C/C(N)=C(/C#N)C(=O)CN1CCCCC1 | -2
Cc1[nH]n(-c2cccc(Cl)c2)c(=O)c1C=NC12CN3CN(CN(C3)C1)C2 | 9
O=S(=O)(NCc1cn2ccsc2n1)c1ccc2c(c1)OCCO2 | 0
COc1cccc(/C=N/NC(=O)c2c(-c3ccccc3)noc2C)c1O | 7
SMILES | Artemis endo inh
Cc1[nH][nH]c(=O)c1C(c1c(C)[nH][nH]c1=O)c1cn(Cc2cccc3ccccc23)c2ccccc12 | 47*
O=C(COc1cccc2ccccc12)NNC(=O)c1cccs1 | 4
N=c1c(C(=O)NCc2ccco2)cc2c(=O)n3ccccc3nc2n1Cc1ccccc1 | 23
Cc1ccc(NC2=C/C(=N\S(=O)(=O)c3cccs3)c3ccccc3C2=O)c(C)c1 | 53*
Cc1cc(NS(=O)(=O)c2ccc(NC(=O)c3ccco3)cc2)no1 | 7
COc1ccc(C)cc1NC(=O)CN(C)S(=O)(=O)c1cccs1 | 1
CC(C)Cc1nnc(NC(=O)c2ccc([N+](=O)[O-])cc2)s1 | 3
Cc1nc2cc(-c3ccsc3-n3c(C)ccc3C)[nH]n2c(=O)c1Cl | 30*
Cc1nnc(SCc2ccc(F)cc2)n1NC/C=C/c1ccccc1 | 2
CC(C)n1c(=N)c(C(=O)NCCc2ccccc2)cc2c(=O)n3ccccc3nc21 | 2
Cc1ccc(C(=O)C(C(=O)/C=C/c2ccccc2)=C2SCCCS2)cc1 | 6
Cc1cc(C)n(-c2nc(C)nc(NCc3ccccc3)n2)n1 | -2
Oc1ccc2ccccc2c1C=NC12CN3CCN(CN(C3)C1)C2 | 41*
CCNC(=O)c1cc2c(=O)n3cccc(C)c3nc2n(Cc2ccc(C)cc2)c1=N | 7
Cc1ccc(-c2c(C)n([O-])c3c([n+]2=O)CCCC3)o1 | -10
CCN1C(=O)/C(=C2/C=Cc3ccccc3N2C)OC1=S | 5
COc1ccc(C(=O)/C=C/N(C)C)cc1OC | 3
O=C(CCC(=O)c1ccc(F)cc1)Nc1cc(Cl)cc(Cl)c1 | 30
O=C(NN=C1C2CC3CC(C2)CC1C3)c1cc(Cl)ccc1O | 4
O=C(NCc1ccco1)c1cc(-c2ccccc2)nc2ccccc12 | -2
O=C(N/N=C\c1ccc(Cl)s1)c1cccs1 | 1
O=C(CCc1c[nH]c2ccccc12)NC1CC1 | -9
CCn1c(SCC(=O)c2ccc(O)c(O)c2)nnc1-c1ccccc1OC | 30*
O=[N+]([O-])c1cccc(-c2ccc(/C=N/NC(=S)Nc3ccccc3)o2)c1 | 16
CCN(CC)C(=O)C(=O)N/N=C/c1cccs1 | 53*
